Shown are actives, neighbours in structure and some others; about 1.6% of the full set was active somewhere.
KCNQ2 inh – blocks the rat KCNQ2 potassium channel | O88943 | CHO-K1 KCNQ2, FluxOR thallium flux, 20 min; stronger effect = lower value | B-score at 10 µM | 310,000 compounds, 1.1% hits | AID 2156;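 active means fluorescence ratio B-score at most minus 3 library SDs, with starting brightness B-score within 2 library SDs, cut at about -5.5 in these data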
Target sequence (O88943 whole entry, looked up): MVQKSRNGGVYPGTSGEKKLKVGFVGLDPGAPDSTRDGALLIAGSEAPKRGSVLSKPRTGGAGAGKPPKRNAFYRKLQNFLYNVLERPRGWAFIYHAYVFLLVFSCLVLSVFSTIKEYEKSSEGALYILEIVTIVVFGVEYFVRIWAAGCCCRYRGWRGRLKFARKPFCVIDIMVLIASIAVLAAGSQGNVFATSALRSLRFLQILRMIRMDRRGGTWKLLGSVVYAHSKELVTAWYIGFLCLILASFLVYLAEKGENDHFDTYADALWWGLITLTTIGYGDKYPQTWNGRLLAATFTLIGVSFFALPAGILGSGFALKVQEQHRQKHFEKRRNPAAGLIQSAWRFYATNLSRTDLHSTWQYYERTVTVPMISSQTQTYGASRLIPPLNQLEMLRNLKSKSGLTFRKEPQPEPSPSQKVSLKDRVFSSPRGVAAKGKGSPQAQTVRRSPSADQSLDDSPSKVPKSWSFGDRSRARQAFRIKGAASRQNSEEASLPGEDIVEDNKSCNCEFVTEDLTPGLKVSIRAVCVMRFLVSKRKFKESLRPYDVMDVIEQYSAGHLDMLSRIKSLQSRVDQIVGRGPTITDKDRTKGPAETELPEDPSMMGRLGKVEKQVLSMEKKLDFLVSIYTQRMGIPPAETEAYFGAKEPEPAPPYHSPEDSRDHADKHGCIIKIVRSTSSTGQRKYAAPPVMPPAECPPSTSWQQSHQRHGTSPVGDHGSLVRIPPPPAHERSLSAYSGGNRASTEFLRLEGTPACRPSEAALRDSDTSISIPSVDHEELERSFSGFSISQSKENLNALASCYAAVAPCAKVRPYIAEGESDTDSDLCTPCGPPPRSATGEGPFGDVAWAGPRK
KCNQ2 enhance – potentiators of rat KCNQ2 potassium channel; CHO-K1 KCNQ2, FluxOR thallium flux fluorescence; stronger effect = higher value; B-score at 10 µM; 310,000 compounds, 0.54% hits;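 active means fluorescence ratio B-score at least 3 SD of library B-scores, with initial fluorescence B-score within 3 of them, cut at about 5.3 in these data; same plate scores as AID 2156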;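 further: B-score of peak minus minimum over baseline fluorescence ratio after K+ and Tl+ stimulus; positive B-score means potentiation of KCNQ2 with more thallium influx and brighter signal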
Active calls of the source: *; i = inactive; nt = no result shown.

SMILES | KCNQ2 inh | KCNQ2 enhance
O=C(CN1C(=O)NC2(CCCC2)C1=O)Nc1nc2ccc(F)cc2s1 | i | 0.27
COc1ccccc1N1CCN(C(=O)COc2ccc(Cl)cc2Br)CC1 | i | nt
Cn1c(SCc2cccc(Br)c2)nnc1-c1ccncc1 | i | 0.35
COCCCN(C(=O)CCOc1ccc(C)cc1)c1c(N)n(Cc2ccccc2)c(=O)[nH]c1=O | i | nt
Cc1ccc(-n2c(SCc3cn4ccsc4n3)nc3ccccc3c2=O)cc1 | -5.6* | -5.6
CC(C)C1OC2c3cccc4cccc(c34)C2N1c1ccccc1 (stereo not drawn) | -5.7* | -5.7
CC(C)(C)c1ccc(NC(=O)CNC2CCCc3ccccc32)cc1 (stereo not drawn) | -6.9* | -6.9
O=[N+]([O-])c1ccc(Oc2ccc(S(=O)(=O)Nc3ccccc3)cc2)cc1 | i | 3.2
CCOC(=O)c1ccc(NC(=O)C2CC3CCC2C3)cc1 (stereo not drawn) | i | 1.3
CC1CCN(C(=S)NC(=O)c2ccccc2)CC1 | i | 0.9
Cn1c(CN2CCN(c3ccc(Cl)cc3)CC2)nc2ccccc21 | i | 0.08
Cc1[nH]c2ccc(C(=O)NCCCN(C)C3CCCCC3)cc2c1C | i | 0.26
CCN(CC)C(=O)CSc1nc(-c2ccc(C)cc2)nc2c1COC(C)(C)C2 | -7.4* | -7.4
O=C(NCC(=O)N1CCN(c2ccccc2O)CC1)c1ccccc1 | i | 0.03
C/C(=N\NC(=O)C1(C)CC1(Br)Br)c1cccc(NC(=O)c2ccc(C)o2)c1 (stereo not drawn) | i | nt
O=c1cc(-c2ccccc2)c2c(O)cc(O)cc2o1 | i | 1.4
CC(C)(C)OC(=O)N[C@@H](Cc1ccccc1)c1nnc(S(=O)(=O)Cc2cccc(F)c2)o1 | i | nt
Cc1ccc(S(=O)(=O)N2c3cc(C)ccc3OCC2C(C)(C)C)cc1 (stereo not drawn) | -6.2* | -6.2
Cc1ccc(CNC(=O)c2cn(C3CCCC3)c(=O)c3c2c2ccccc2n3C)o1 | -8* | -8
CCN1/C(=C/c2ccc3ccccc3[n+]2CC)C=Cc2ccccc21 | -15* | -15
COc1cc2c(cc1OC)C1Cc3ccc(OC)c(OC)c3C[N+]1([O-])CC2 (stereo not drawn) | i | 0.75
CCCCN(CC)C(=O)c1cccc(Cl)c1 | i | 1.7
Cc1ccc(OCCOCCN2CCN(C)CC2)c(C(C)(C)C)c1 | i | 0.05
Cc1cnn(C(=O)c2cc(-c3ccccn3)nc3ccc(Cl)cc23)c1 | i | nt
O=C(Nc1ccc(COc2ccccc2)cc1)Nc1cccc(C(=O)O)c1 | i | 0.01
SMILES | KCNQ2 inh | KCNQ2 enhance
O=C(NCCCCc1ccccc1)c1ccc(Br)cc1 | i | 1.2
CN(Cc1ccccc1)S(=O)(=O)c1ccc(Cl)nc1 | i | nt
C=CCn1c(SCc2cc(=O)n3ccsc3n2)nc2sc(C)c(C)c2c1=O | -9* | -9
COc1ccc(-c2nnc(Nc3nc4c(OC)cccc4s3)o2)cc1 | i | 5.5*
CC(C)Cn1c(CCCNC(=O)c2ccco2)nc2ccccc21 | i | nt
CCOC(=O)C1CCCN(C(=O)c2cc(Nc3ccc(OC)cc3OC)nc3ccccc23)C1 (stereo not drawn) | -7.6* | -7.6
CCOc1ccc(S(=O)(=O)c2c[nH]c3ccccc3c2=O)cc1 | i | 0.37
CCOc1ccc(C(=O)NCC(c2ccco2)N2CCc3ccccc3C2)cc1 (stereo not drawn) | -6.4* | -6.4
Cn1c(=O)c(C(=O)NCCc2ccccc2)c(O)c2ccccc21 | i | nt
CCC(C(=O)NCc1ccco1)N(C(=O)CNS(=O)(=O)c1ccccc1)c1ccc(OC)cc1 (stereo not drawn) | -5.8* | -5.8
Cc1ccc(-c2cc(-c3ccc(Cl)cc3)c(C#N)c(N)n2)o1 | -6.8* | -6.8
CCCCCCCC(=O)Nc1cc(C(=O)NCCC)ccc1N1CCC2(CC1)CC(c1ccccc1)=NO2 | -6* | -6
Cn1c(COc2ccccc2O)[n+](C)c2ccccc21 | i | nt
O=C(Nc1cnccn1)c1ccc(F)cc1Cl | i | nt
Cc1c(NC(=O)C(C)OC(=O)c2ccc(Br)o2)c(=O)n(-c2ccccc2)n1C (stereo not drawn) | i | 0.38
CCc1ccc(NC(=O)c2cc(S(=O)(=O)N3CCc4ccccc43)cn2C)cc1 | i | nt
Cc1ccc(-c2cccc(C(=O)NCCc3ccccc3)n2)c2ccccc12 | -6.3* | -6.3
CC(C)(C)c1ccc(C(=O)Nc2ccc(O)c3c(=O)cc(-c4ccccc4Cl)oc23)cc1 | -7* | -7
O=C(NCCN1CCCCC1)Nc1ccc(F)cc1F | i | nt
Cn1c(O)c(N=Nc2nc(-c3ccccc3)cs2)c2ccccc21 | i | 22*
Cc1ccc(-c2nnc(SCC(=O)Nc3ccccc3N3CCOCC3)o2)cc1 | i | nt
Cc1scc(-c2n[nH]c(=S)n2C(C)c2ccccc2)c1C (stereo not drawn) | i | nt
COc1ccc(Cl)cc1NC(=O)NC(C)C | i | nt
O=C1CCCC(O)=C1Sc1ccccc1C(=O)O | i | nt
CC(=O)C(C(C)=O)c1c(Cl)c(O)c(O)c2c(C(=O)c3ccccc3)coc12 | -7.3* | -7.3
SMILES | KCNQ2 inh | KCNQ2 enhance
Cc1cccc(/C=N/NC(=O)c2cc(Br)ccc2OCc2ccccc2)n1 | -5.9* | -5.9
COC(=O)CSc1nnc(CNc2ccc(Cl)cc2)n1Cc1ccccc1 | i | nt
Cc1ccc(C(=O)Nc2cccc(NC(=O)c3ccc(C)o3)n2)o1 | i | 1.9
O=Cc1coc2ccc3ccccc3c2c1=O | -8.1* | -8.1
O=C(Nc1ccc2c(c1)OCO2)c1n[nH]c(=O)c2ccccc12 | i | nt
Cc1ccc(S(=O)(=O)c2c(C)nn(C(C)(C)C)c2OC(=O)C2CCCC2)cc1 | i | nt
COc1ccccc1NS(=O)(=O)c1ccc(Cl)c(NC(=S)NC(=O)C2CCCC2)c1 | i | nt
CS(=O)(=O)N(CC(=O)Nc1ccccc1-c1ccccc1)c1ccccc1 | i | nt
Cc1cc(NC(=O)Cc2cc(F)cc(F)c2)no1 | i | 0.18
CCCC(=O)N(c1ccc(C(=O)O)cc1)c1nc(-c2ccccc2)c(C)s1 | i | 2.3
O=S(=O)(c1ccc(Cl)cc1)N1CCCC1c1nc(-c2cccc(Cl)c2)no1 (stereo not drawn) | -5.9* | -5.9
CCN(CC)c1nc(C#N)nc(N(CC)CC)n1 | i | nt
CN(C)CCCN1c2ccccc2Sc2ccc(C(F)(F)F)cc21 | i | nt
CCC(C)n1c(/C=C/c2ccccc2)nc2ccccc21 (stereo not drawn) | -5.7* | -5.7
Cc1cccc(NC(=O)N2CCCC(CNC(=O)c3ccccc3Cl)C2)c1C (stereo not drawn) | -8.2* | -8.2
COc1ccc(N2C(=O)CSC23C(=O)N2CCCc4cccc3c42)cc1 (stereo not drawn) | i | 3.8
CCC(=O)N1CCN(c2ccc(NC(=O)COc3ccc(CC)cc3)cc2)CC1 | i | nt
